Laboratory results reported in PubChem BioAssay (NCATS).
Records with an inconclusive call do not appear. Activity calls are given as the source filed them. Calls come from the whole dose curve; as a rule, active = well fitted inhibition curve with a large enough effect; inconclusive = small, poorly fitted or top-dose-only effect; inactive = no such curve, though single readings can be large or run the other way.

Test: qHTS assay to identify inhibitors of the type 1 interferon - major histocompatibility complex class I in skeletal muscle: Counter screen cell viability and HiBit confirmation (AID 1347412); note: nearly all actives have a fitted effect of over 60% in size
Conditions: iHSKM muscle cells + IFN-b, HiBiT or CellTiter-Glo, 24 h; HiBiT
In short: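 Luminescence read-out: Nano-Glo HiBiT lytic signal from C-terminally HiBiT-tagged HLA-B in CRISPR-edited human myoblasts, plus CellTiter Glo ATP as viability counter screen. IFN-beta 4.0 ng/ml; 24 hrs treatment at 37 C, 5% CO2.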
Potency is the fitted concentration of half-maximal effect.

Row | Compound | Potency
1 | CCOc1cc2ncc(C#N)c(Nc3ccc(F)c(Cl)c3)c2cc1NC(=O)/C=C/CN(C)C | 1.98 µM (active)
2 | CCS(=O)(=O)N1CCN(c2ccc(Nc3ncc(C(N)=O)c(NC4CC4)n3)cc2)CC1 | 1.98 µM (active)
3 | CCN1CCN(Cc2ccc(NC(=O)Nc3ccc(Oc4cc(NC)ncn4)cc3)cc2C(F)(F)F)CC1 | 5.57 µM (active)
